# Active and inactive are the calls of the source. The rule behind the calls is not given here.
# Target: Muscarinic acetylcholine receptor M1 (Homo sapiens) (UniProt P11229)
# Test: ACh response enhancement at human M1 – CHO cells, selectivity assay for M5 PAM project (AID 651923)
# Sequence of Muscarinic acetylcholine receptor M1 (Homo sapiens) (P11229 whole entry, looked up): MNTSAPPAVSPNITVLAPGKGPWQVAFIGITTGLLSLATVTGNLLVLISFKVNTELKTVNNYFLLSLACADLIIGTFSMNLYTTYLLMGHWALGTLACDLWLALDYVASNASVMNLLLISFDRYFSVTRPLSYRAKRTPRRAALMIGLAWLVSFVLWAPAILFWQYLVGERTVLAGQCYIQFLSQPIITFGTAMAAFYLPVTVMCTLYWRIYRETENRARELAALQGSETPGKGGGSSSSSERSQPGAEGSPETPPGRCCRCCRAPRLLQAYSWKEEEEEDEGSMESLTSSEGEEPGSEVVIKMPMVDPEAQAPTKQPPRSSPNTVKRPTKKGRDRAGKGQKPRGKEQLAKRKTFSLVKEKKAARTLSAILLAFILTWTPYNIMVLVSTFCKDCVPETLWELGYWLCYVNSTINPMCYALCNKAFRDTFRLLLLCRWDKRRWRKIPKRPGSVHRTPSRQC
smiles,measurement,value
O=C1C(=O)N(CCOc2ccccc2)c2ccc(OC(F)(F)F)cc21,outcome,inactive
